Compound activity from PubChem.
Shown are actives, neighbours in structure and some others; about 4.1% of the full set was active somewhere.
tim23-1 inh: inhibits growth of tim23-1 mutant yeast; inhibition, % at 20 µM; S. cerevisiae tim23-1 growth, BacTiter-Glo luminescence, 24 h; AID 463212; actives 1.3% (n = 330,000);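 active = growth inhibition of the mutant yeast at or above 50%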;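 also: temperature-sensitive mutant grown at 25 °C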
tim10-1 inh: growth inhibitors of tim10-1 mutant yeast. S. cerevisiae tim10-1 ts strain growth, BacTiter-Glo, 24 h. inhibition, % at 20 µM. actives 2.2% (n = 330,000);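 active = inhibition of at least 40%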;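 also: mutant grown at 25 °C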
NALP3 yeast inh: blocks the NALP3 inflammasome reconstituted in yeast | inhibition, % at 10 µM | actives 0.39% (n = 330,000) | Yeast reconstituted NLRP3/ASC/caspase-1, beta-gal luminescence, 24 h | AID 2825;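 active = inhibition of 50% or more; inactive = inhibition below 50%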
TIM10 inh: TIM10 yeast growth inhibition; AID 463195; inhibition, % at 10 µM; actives 1.4% (n = 330,000); S. cerevisiae TIM10 strain growth, BacTiter-Glo luminescence, 24 h;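 active = inhibition of 40% or more at the single tested concentration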;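 also: wild-type TIM10 isogenic control strain grown at permissive 25 °C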
NALP1 inh: blocks the NALP1 inflammasome reconstituted in yeast; S. cerevisiae NALP1/ASC/caspase-1 growth, X-gal OD620, 72 h; inhibition, % at 10 µM; actives 0.61% (n = 280,000); AID 2071; in the data active = inhibition mostly above about 24%, no sharp cut-off; inactive = mostly below about 32%
TIM10 conf: TIM10 yeast growth inhibition, confirmed. shares compounds with TIM10 inh. S. cerevisiae tim10 strain growth, BacTiter-Glo luminescence, 24 h. inhibition, % at 10 µM. actives 63% (n = 4,600). AID 463215;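 active = inhibition of yeast growth at or above a set limit in either of two replicates at 10 µM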; also: this counterscreen used the strain with wild-type TIM10
tim23-1 confirm: confirmation of tim23-1 mutant yeast growth inhibitors; shares compounds with tim23-1 inh; S. cerevisiae tim23-1 growth, BacTiter-Glo luminescence, 24 h; inhibition, % at 20 µM; actives 83% (n = 4,400);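 active = inhibition above about 39% in either of two replicate wells at 20 µM, limit read from the data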;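 also: temperature-sensitive tim23-1 mutant grown at 25 °C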
A number is an active result; . = inactive; / = not tested or not shown.

SMILES | tim23-1 inh | tim10-1 inh | NALP3 yeast inh | TIM10 inh | NALP1 inh | TIM10 conf | tim23-1 confirm
NC(=O)NOCc1ccccc1 | . | . | . | . | . | / | /
CCOc1ccc(-n2c(=O)c3sccc3n(CC(=O)NCCc3ccc(OC)c(OC)c3)c2=O)cc1 | . | . | . | . | . | / | /
COc1ccc(NC(=O)C(OC(=O)c2cnccn2)c2ccccc2)cc1Cl (stereo unspecified) | . | . | . | . | . | / | /
O=C(Nc1ccc2oc(-c3ccccc3)nc2c1)c1cccs1 | 53 | . | . | 73 | . | . | 76
COc1ccc(Cl)cc1C(=O)NNC(=O)CNC(=O)c1ccco1 | . | . | . | . | / | / | /
O=C(CNC(=O)c1ccc(Br)cc1)NCc1cccnc1 | . | . | . | . | . | / | /
C(=N\Nc1nc2ccccc2[nH]1)/c1cccc2cccnc12 | 55 | . | . | 67 | . | 55 | 48
CC(C)(C)NC(=O)COC(=O)c1ccccc1OCC(=O)Nc1ccc(Br)cc1 | . | . | . | . | . | / | /
CC(=O)Nc1ccc(-c2cn3c(n2)SCC3)cc1 | . | . | . | . | . | / | /
O=C(CCl)Nc1cccc(-c2cnc3ccccc3n2)c1 | 63 | . | . | 40 | . | . | 40
CCc1cccc2c(C(=O)CCl)c[nH]c12 | 54 | . | . | 42 | . | . | 54
CC1CCCN(Cc2c(O)ccc3c(=O)c(-c4nc5ccccc5s4)c(N)oc23)C1 (stereo unspecified) | 56 | . | . | 52 | . | 51 | 58
O=C(Nc1nccs1)c1ccc2c(=O)n3c(nc2c1)CCCCC3 | 52 | . | . | 49 | . | 44 | 66
COCCN(C(=O)CCC(=O)Nc1cc(C)on1)C(C(=O)NC(C)(C)C)c1cccc(OC)c1OC (stereo unspecified) | . | . | . | . | . | / | /
S=C(S)N1CCCC1 | . | . | . | . | / | / | /
CC(=O)c1cccc(NC(=O)CCc2nnc3ccc(NCc4ccc5c(c4)OCO5)nn23)c1 | . | . | . | . | . | / | /
O=S(=O)(O)c1nc2ccccc2[nH]1 | . | . | . | . | . | / | /
O=S(=O)(Nc1ccc2oc(-c3ccccc3)nc2c1)c1ccccc1 | 74 | . | . | 45 | . | 36 | 66
N/C(Cc1ccc(Cl)cc1Cl)=N\OC(=O)c1ccc(Br)o1 | 80 | . | . | 86 | / | 86 | 48
O=C(Oc1cccc2cccnc12)c1cccc([N+](=O)[O-])c1 | . | . | . | . | . | / | /
CC(C)CN(C(=O)Cn1nnc(-c2ccc(F)cc2)n1)C1CCS(=O)(=O)C1 (stereo unspecified) | . | . | . | . | / | / | /
O=C1CC(NS(=O)(=O)c2cccs2)CN1c1cccc(F)c1 (stereo unspecified) | . | . | . | . | / | / | /
O=C1NC(Cc2ccccc2)C(=O)Nc2ccc(Br)cc21 (stereo unspecified) | . | . | . | . | . | / | /
CC(=O)Nc1ccc(N=Cc2c(O)c3ccccc3oc2=O)cc1 | . | . | . | . | . | / | /
O=C(Nc1nccs1)c1ccc2ccccc2c1 | 54 | . | . | 46 | . | 52 | 63
SMILES | tim23-1 inh | tim10-1 inh | NALP3 yeast inh | TIM10 inh | NALP1 inh | TIM10 conf | tim23-1 confirm
O=C(Nc1ccc2c(c1)nc1n2CCN(Cc2ccccc2)C1)c1cccs1 | 53 | . | . | 67 | . | 57 | 73
COc1ccc(-c2cc(C(=O)Nc3c(C)n(C)n(-c4ccccc4)c3=O)no2)cc1 | . | . | . | . | . | / | /
Cc1cc(C)c2nc(N(CCCN(C)C)C(=O)c3ccc4c(c3)CCCC4)sc2c1 | . | . | . | . | / | / | /
O=C(Nc1ccc(-c2cn3ccsc3n2)cc1)C1CCCC1 | 57 | . | . | 59 | . | 50 | 69
O=C(Nc1ccc2c(c1)CCC2)c1cccs1 | 53 | . | . | 45 | . | 35 | 49
Brc1ccccc1OCCCOc1cccc2cccnc12 | . | . | . | . | . | / | /
CCOc1cc(Br)c(Br)c(C=Nc2ccc(NC(C)=O)cc2)c1O | 76 | . | . | 71 | . | 90 | .
O=C(Nc1ccc(Cl)c(S(=O)(=O)Nc2ccccc2Cl)c1)c1cccs1 | 53 | . | . | 45 | . | 46 | 69
CC(C)(C)c1cc(C(=O)N/N=C/c2ccccc2O)n(-c2ccccc2)n1 | 59 | . | . | 59 | . | . | 56
CNC(=S)N/N=C(\C)c1ccc(C(C)(C)C)cc1 | 50 | . | . | 48 | . | . | .
COc1ccc(-c2n[nH]c(C)c2-c2cnn(-c3ccccc3)c2)c(O)c1C | 51 | . | . | 48 | . | 45 | 59
